# Experimental data taken from PubChem BioAssay (NCI).
# About 83,000 compounds went through this panel and 20% of them were active in at least one assay; those are over-represented in the sample as a whole.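 Values shown are percent growth following 48 h exposure of cells in 96-well plates to a single concentration of compound; below 10 was considered active.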 Values without a mark were called inactive. Active and inactive are the calls of the source.
# Assays:
# Test in all cases: NCI-60 one-dose screen, 48 h (100 = growth as untreated, 0 = no growth, -100 = all killed)
# Details in all cases: 10 µM unless noted
# [1] = test system: T-47D breast
# [2] = test system: BT-549 breast
# [3] = test system: MDA-MB-435 melanoma
# [4] = test system: SW-620 colon
# [5] = test system: MCF7 breast
# [6] = test system: HCT-116 colon
# [7] = test system: HCC-2998 colon
# [8] = test system: KM12 colon
Compound,growth [1],growth [2],growth [3],growth [4],growth [5],growth [6],growth [7],growth [8]
Cc1ccc(S(=O)(=O)n2cc(C3C(Cl)C(=O)N3c3ccc(N4CCOCC4=O)cc3)c3ccccc32)cc1 (stereo unspecified),51%,48.3%,-21.2% (active),26.1%,20.8%,16.5%,86.6%,85.6%
C[C@H]1[C@H](C)CC[C@]2(C(=O)O)CC[C@]3(C)C(=CC[C@@H]4[C@@]5(C)C[C@@H](Cc6cn([C@@H]7O[C@H](CO)[C@@H](O)[C@H](O)[C@H]7O)nn6)[C@H](O)C(C)(C)[C@@H]5CC[C@]43C)[C@H]12,93.5%,102%,101%,97.6%,92.7%,92%,107%,108%
COc1cc(-c2cc(-c3ccc(Nc4ncnc5cc(Cl)ccc45)cc3)nc(N3CCN(C)CC3)n2)cc(OC)c1OC,99.3%,94.5%,102%,72.4%,53.8%,64%,110%,86.1%
C/C(=N\O)C(=O)NCCCCCC(=O)Nc1ccccc1,86.5%,88.6%,101%,104%,95.1%,100%,101%,103%
CO[C@H](C(=O)[C@@H](O)[C@@H](C)O)[C@@H]1Cc2cc3cc(O[C@H]4C[C@@H](O[C@H]5C[C@@H](O)[C@H](O)C(C)O5)[C@H](O)C(C)O4)c(C)c(O)c3c(O)c2C(=O)[C@H]1O[C@H]1C[C@@H](O[C@H]2C[C@@H](O[C@H]3C[C@@H](OC)[C@H](O)C(C)O3)[C@@H](O)C(C)O2)C(O)(O)C(C)O1 (stereo partly specified),0.438% (active),-20.1% (active),-30.5% (active),22%,4.2% (active),6.1% (active),-13.7% (active),9.69% (active)
Cc1nc2sc(C(=O)Nc3ccc(Cl)cc3)c(N)c2cc1C(O)c1ccccc1 (stereo unspecified),40.8%,59.2%,-12.6% (active),25.1%,21.1%,25.9%,62.5%,21.7%
COc1ccc(C/C(C)=C(\c2ccc(O)cc2)c2ccc(OCCN3CCCC3)cc2)cc1,73.3%,110%,103%,104%,63.3%,93.8%,104%,106%
COc1cc(-c2nc3occn3c2-c2ccnc(NCCCNS(=O)(=O)c3ccccc3)n2)ccc1F,8.36% (active),29.7%,9.04% (active),65.2%,20.5%,34.3%,69.1%,30%
COc1cc(C(=O)c2c(-c3ccccc3)oc3c(OC)cccc23)cc(OC)c1O,44%,11.7%,-30.4% (active),22.7%,14.1%,10.2%,-3.66% (active),16.6%
C=C1C(=O)O[C@H]2[C@H]1CC/C(CNC(=O)c1cc3ccccc3[nH]1)=C\CC[C@@]1(C)O[C@@H]21,-42.2% (active),-79.8% (active),-37.2% (active),-57.4% (active),-56.7% (active),-84% (active),-75.5% (active),-38.4% (active)
CCc1cccc(Sc2cc(C(=O)N3Cc4ccc(OCCN(C)C)cc4C3)ccc2O)c1,37.2%,70.1%,64.1%,41.9%,24.8%,49.5%,75%,23.5%
COc1ccc2cc(Cn3cc[n+](Cc4ccc5ccccc5c4)c3)ccc2c1,-4.51% (active),11.8%,7% (active),44.4%,40.9%,33.7%,26.7%,-23.2% (active)
CC1=CCC[C@@H]2C1(C)CC[C@H](C)[C@@]2(C)CC1=CC(=O)C(SC(C)(C)C)=CC1=O (stereo partly specified),-11.8% (active),80.5%,97.2%,78.9%,-61.1% (active),64%,96.8%,93.1%
Cc1c2ccccc2nc2c1ccc1cccnc12,35.1%,96.3%,83%,93%,21.7%,56.2%,87.3%,78.2%
O=C1/C(=C/c2ccc(Br)cc2)COc2ccc(O)c(O)c21,-16.3% (active),3.5% (active),-24.4% (active),-35.9% (active),4.13% (active),-15.9% (active),-66.3% (active),-68% (active)
CCOC(=O)n1cc(-c2nonc2-c2cn(C)c3ccccc23)c2ccccc21,40.6%,55.3%,-8% (active),18.8%,21.6%,22.3%,60.9%,29.1%
CC(C)c1ccc(C(=O)Nc2sc3cc(O)ccc3c2C#N)cc1,36.4%,20.8%,-42.9% (active),28.7%,13.8%,15%,60.3%,21%
Cc1ccc2[nH]c(-c3ccc(S(C)(=O)=O)cc3)c(/C=N/N=C(N)N)c2c1,67.8%,76.9%,-21.9% (active),36.4%,64.6%,24.4%,74%,46.1%
C=C1C(=O)O[C@H]2[C@H]1CC/C(Cn1cc(-c3cc(C(F)(F)F)cc(C(F)(F)F)c3)nn1)=C\CC[C@@]1(C)O[C@@H]21,-60.6% (active),-78% (active),-81.7% (active),-35.8% (active),-67.6% (active),-87.2% (active),-87.4% (active),-77.1% (active)
COc1ccc(C2=C/C(=C\c3ccc(Cl)cc3)C(=O)N2/N=C/c2ccc(Cl)cc2)cc1,82.1%,101%,104%,98.9%,84.5%,109%,108%,90.2%
COc1ccc(-c2cc(-c3cc(OC)c(OC)c(OC)c3)c(C#N)c(=O)n2CCCCCC(=O)NO)cc1,71.7%,99.5%,98.2%,101%,89%,88%,110%,93.4%
COc1ccc(C(C)=O)cc1S(N)(=O)=O,105%,95.6%,99.3%,103%,96.4%,89%,98.3%,103%
COc1cc2ncnc(Nc3ccc(F)c(Cl)c3)c2cc1OCC(=O)N1CCN(c2ccc(F)cc2)CC1,75.2%,101%,96.5%,101%,83.8%,88.7%,98.1%,100%
CN1CCCc2cc(/C=C3/SC(=S)N(CCc4ccc(O)cc4)C3=O)ccc21,84%,84.9%,17.5%,85%,72.2%,89.3%,106%,48.7%
COc1ccc2nc(Cl)c(/C=C/C(=O)c3ccc(NC(=O)CSc4nnc(-c5ccc(Cl)c(Cl)c5)n4-c4ccccc4)cc3)cc2c1,83.5%,80%,95.6%,92.3%,82.5%,68.6%,105%,98.4%
COc1cc(OC)cc(C2C(C#N)=C(N)Oc3c2ccc2ccc(O)cc32)c1 (stereo unspecified),58.4%,26.2%,4.98% (active),26.1%,7.95% (active),4.25% (active),7.75% (active),5.84% (active)
COc1ccc(C(c2cc(OC)c(OC)c(OC)c2)N2CCN(Cc3ccccc3)CC2)cc1 (stereo unspecified),75.1%,92.4%,-32.2% (active),43.6%,47.7%,56.7%,91.9%,40.6%
